How the values were obtained:
Details in all cases: concentration: 1 μM, replicates: in singlicate; n = 1
SRPK2 = system: SRPK2
SRPK3 = system: SRPK3
STK16 = system: STK16
STK33 = system: STK33
STK35 = system: STK35
STK36 = system: STK36
STK39 = system: STK39
SYK = system: SYK
SgK110 = system: SgK110
TAK1 = system: T1, TAK1
T1 construct: gene MAP3K7

TAOK1 = system: TAOK1
TAOK2 = system: TAOK2
TAOK3 = system: TAOK3
TBK1 = system: TBK1
TEC = system: TEC
TESK1 = system: TESK1
TGFBR1 = system: TGFBR1
TGFBR2 = system: TGFBR2
TIE1 = system: TIE1
TIE2 = system: T2, TIE2
T2 construct: gene TEK
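Note: KINOMEscan kinase panel screen.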

Row | Structure (SMILES) | %Inh (SRPK2) | %Inh (SRPK3) | %Inh (STK16) | %Inh (STK33) | %Inh (STK35) | %Inh (STK36) | %Inh (STK39) | %Inh (SYK) | %Inh (SgK110) | %Inh (TAK1) | %Inh (TAOK1) | %Inh (TAOK2) | %Inh (TAOK3) | %Inh (TBK1) | %Inh (TEC) | %Inh (TESK1) | %Inh (TGFBR1) | %Inh (TGFBR2) | %Inh (TIE1) | %Inh (TIE2)
1 | Fc1ccc(-c2nn3cccc(F)c3c2-c2ccncc2)cc1 [GW475620] | 0% | 16% | 0% | 5% | 0% | 28% | 1% | 14% | 0% | 0% | 0% | 0% | 0% | 22% | 0% | 4% | 17% | 11% | 7% | 1%
2 | CC(=O)c1c(C)c2cnc(Nc3ccn(C)n3)nc2n(C2CCCC2)c1=O | 0% | 0% | 55% | 0% | 5% | 0% | 0% | 0% | 0% | 11% | 0% | 0% | 0% | 0% | 0% | 4% | 0% | 0% | 0% | 0%
3 | CS(=O)(=O)CCNCc1nc(-c2ccc3ncnc(Nc4ccc5c(cnn5Cc5ccccc5)c4)c3c2)cs1.Cl.Cl [GW569716] | 33% | 9% | 0% | 0% | 0% | 0% | 0% | 13% | 0% | 0% | 0% | 0% | 0% | 0% | 0% | 21% | 27% | 0% | 0% | 0%
4 | CCn1c(-c2ccccc2)nc2cnccc21 [SB-733416] | 0% | 5% | 0% | 0% | 7% | 0% | 8% | 17% | 0% | 0% | 0% | 0% | 1% | 0% | 0% | 9% | 0% | 8% | 0% | 0%
5 | c1ccc(-c2ccnc3[nH]ccc23)cc1 [SB-693578] | 7% | 0% | 44% | 0% | 32% | 0% | 33% | 0% | 0% | 11% | 0% | 0% | 0% | 11% | 5% | 43% | 0% | 10% | 0% | 0%
6 | COC(=O)C(NC(=O)NC1CCN(c2ccnc(Nc3ccc(F)cc3)n2)C1)c1ccccc1 (stereo not drawn) [GSK1379712] | 0% | 0% | 0% | 0% | 0% | 29% | 0% | 21% | 19% | 12% | 0% | 0% | 0% | 18% | 11% | 0% | 26% | 0% | 0% | 0%
7 | Nc1ncnc2occ(-c3ccc4c(c3)CCN4C(=O)Cc3cc(F)ccc3F)c12 [GSK2645446] | 0% | 0% | 0% | 0% | 0% | 0% | 0% | 0% | 0% | 17% | 0% | 6% | 0% | 10% | 0% | 0% | 0% | 0% | 45% | 0%
8 | CC(C)c1ccc(O)cc1Nc1ccnc2ccc(C(F)(F)F)cc12 [GW482059] | 0% | 16% | 0% | 19% | 0% | 0% | 0% | 23% | 0% | 0% | 0% | 0% | 4% | 0% | 0% | 0% | 0% | 15% | 13% | 0%
9 | COc1cccc(C2=C(Nc3cc(Cl)c(O)c(Cl)c3)C(=O)NC2=O)c1 [SB-390767] | 5% | 24% | 11% | 0% | 0% | 0% | 0% | 0% | 0% | 0% | 69% | 0% | 29% | 0% | 1% | 0% | 0% | 30% | 0% | 0%
10 | CC(=O)c1c(C)c2cnc(Nc3ccc(N4CCNCC4)cn3)nc2n(C2CCCC2)c1=O | 0% | 0% | 0% | 0% | 8% | 0% | 0% | 0% | 0% | 28% | 0% | 0% | 0% | 4% | 0% | 12% | 3% | 0% | 0% | 0%
11 | COc1ccc(Nc2nccc(N3CCC(NC(=O)C(C)c4ccc(Cl)cc4)CC3)n2)cc1 (stereo not drawn) [GSK1379812] | 0% | 8% | 10% | 0% | 0% | 18% | 38% | 32% | 27% | 0% | 0% | 0% | 0% | 21% | 0% | 0% | 3% | 0% | 0% | 0%
12 | CNCc1ccc2nc(NC(=O)c3ccc(C(C)(C)C)cc3)cn2c1 | 5% | 0% | 0% | 1% | 0% | 11% | 42% | 2% | 9% | 20% | 100% | 22% | 93.2% | 0% | 2% | 0% | 3% | 2% | 6% | 4%
13 | COc1ccc(Nc2nccc(-c3ccc(NC(=O)c4cc5cc(F)ccc5[nH]4)cc3)n2)cc1 [GSK1229496] | 14% | 7% | 2% | 0% | 0% | 0% | 0% | 8% | 0% | 0% | 0% | 0% | 0% | 11% | 0% | 7% | 9% | 0% | 0% | 0%
14 | Cc1cnc(N)c(/C=C/c2cncc(C(=O)NCCc3ccc(Cl)cc3Cl)c2)c1.Cl [GSK190937] | 34% | 0% | 1% | 5% | 0% | 28% | 2% | 22% | 9% | 0% | 11% | 0% | 25% | 12% | 18% | 1% | 0% | 0% | 20% | 0%
15 | Cc1ccc(NC(=O)Nc2ccccc2F)cc1-c1ccc(C(=O)Nc2ccncc2)cc1 [GSK1398477] | 0% | 28% | 11% | 8% | 21% | 6% | 0% | 44% | 0% | 0% | 0% | 0% | 0% | 13% | 24% | 2% | 0% | 13% | 35% | 0%
